Hits are enriched below; roughly 3.5% of the tested compounds scored in any of these assays.
FBW7 activator – activators of human E3 ligase FBW7; Q969H0; AlphaScreen FBW7–phospho-cyclin E peptide binding, activator screen; normalized activity (activation), % at 26.1 µM; actives 0.13% (n = 650,000); AID 1259310; in the data active = normalized activity above about 1.9%;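 also: purified mutant Fbw7 with reduced substrate affinity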
Target sequence (Q969H0 whole entry, looked up): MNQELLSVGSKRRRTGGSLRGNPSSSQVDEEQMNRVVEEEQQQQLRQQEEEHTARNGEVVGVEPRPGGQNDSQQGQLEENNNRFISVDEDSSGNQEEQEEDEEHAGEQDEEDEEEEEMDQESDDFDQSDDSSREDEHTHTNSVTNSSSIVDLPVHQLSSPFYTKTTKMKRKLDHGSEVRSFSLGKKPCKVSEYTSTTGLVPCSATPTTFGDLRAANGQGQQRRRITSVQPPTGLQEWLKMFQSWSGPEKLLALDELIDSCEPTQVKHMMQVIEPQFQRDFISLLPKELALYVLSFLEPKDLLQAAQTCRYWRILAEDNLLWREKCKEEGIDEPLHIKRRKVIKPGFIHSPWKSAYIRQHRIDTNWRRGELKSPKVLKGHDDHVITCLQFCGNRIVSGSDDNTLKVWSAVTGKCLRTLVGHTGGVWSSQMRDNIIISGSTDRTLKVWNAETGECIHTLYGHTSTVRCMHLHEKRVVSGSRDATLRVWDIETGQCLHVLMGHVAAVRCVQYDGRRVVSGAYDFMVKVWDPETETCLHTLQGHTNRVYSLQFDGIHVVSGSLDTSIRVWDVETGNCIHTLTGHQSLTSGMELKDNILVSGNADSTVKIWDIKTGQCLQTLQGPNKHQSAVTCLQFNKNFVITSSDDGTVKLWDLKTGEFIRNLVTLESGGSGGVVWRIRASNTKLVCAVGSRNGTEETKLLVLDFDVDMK
TEAD-YAP inh – TEAD-YAP interaction inhibition; HEK-TIYL cells, TEAD-Gal4/YAP UAS-luciferase luminescence; inhibition, % at 9.12 µM; actives 1.4% (n = 640,000); in the data active = inhibition above about 32%;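 also: 0% = median of test compound wells and 100% = reference inhibitor wells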
MITF inh – human MITF inhibition, primary screen. O75030. AlphaScreen MITF homodimerization, bead proximity signal. inhibition, % at 2.6 µM. actives 0.91% (n = 650,000); in the data active = inhibition above about 50%;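 also: 0% = vehicle wells with protein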
GPR151 ag – activators of human GPR151; AID 1508602; activation, % at 11.2 µM; PathHunter beta-arrestin GPR151 cells, luminescence; actives 1% (n = 650,000); Q8TDV0; in the data active = activation above about 4.9%;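 also: 0% = median of compound wells and 100% = cells with positive control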
GPR151 confirm – human GPR151 activation, confirmation screen; AID 1508609; GPR151 PathHunter beta-arrestin cells, luminescence, 90 min; % of EA-reagent control over plate median; 6,700 tested, under 10 active; shares compounds with GPR151 ag; activation, % at 11.2 µM;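 active = mean percent activation across replicates above the confirmation screen cutoff of 4.91%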
GPR119 ag – counter-screen for GPR151 activators: effect on human GPR119; shares compounds with GPR151 ag; actives 0.3% (n = 6,700); AID 1508611; GPR119 PathHunter beta-arrestin cells, luminescence, 90 min; 0 = compound-well median, 100 = enzyme-acceptor control; activation, % at 11.2 µM;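 active = mean percent activation in the counterscreen above 29.09%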;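 also: counterscreen on off-target GPR119 to flag nonselective hits from the GPR151 activator screen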
Starred values were filed as active, the others as inactive; . = not tested or not shown; ! = not confirmed by another sample.

SMILES | FBW7 activator | TEAD-YAP inh | MITF inh | GPR151 ag | GPR151 confirm | GPR119 ag
CCOC(=O)c1ccc(NC(=O)CN2C(=O)C3C4C=CC(C5CC45)C3C2=O)cc1 (stereo unspecified) | 1 | 5 | 25 | 7.0* | 1 | 4
CCOC(=O)C1=C(CN2CCN(c3ccccc3)CC2)NC(=O)NC1c1ccco1 (stereo unspecified) | 0 | -9 | 2 | 0 | . | .
CCCN(CCC)CCCNC(=O)C1CCC(=O)N1C(C)C (stereo unspecified) | 0 | -10 | 0 | 1 | . | .
CC(Oc1cccc(Cl)c1)C(=O)Nc1nccs1 (stereo unspecified) | 0 | 0 | 0 | 6.0* | -1 | -10
COc1ccc(NC(=O)CCCCCN2C(=O)c3cccc([N+](=O)[O-])c3C2=O)c(OC)c1 | 0 | 3 | 14 | 7.9* | 1 | 12
Cc1nnc(CN(C)Cc2cn[nH]c2-c2ccc(C)c(C)c2)o1 | 0 | -18 | 10 | 6.7* | 0 | 6
CNC(=O)C1CN(Cc2ccc3c(c2)OCO3)CCN1C(=O)c1ccc(F)c(F)c1 (stereo unspecified) | 0 | -2 | 3 | 7.2* | 0 | -9
CCc1cc2c(SCC(=O)Nc3sccc3C(N)=O)ncnc2s1 | 0 | 1 | -1 | 7.0* | 0 | -8
Cc1cc(C)n(CC(O)CN(c2cccc([N+](=O)[O-])c2)S(=O)(=O)c2ccccc2)n1 (stereo unspecified) | 0 | -1 | 11 | 1 | . | .
CC1=C(C(=O)OCc2ccccc2)C(c2cccc(Cl)c2)NC(=O)N1 (stereo unspecified) | 0 | -22 | -10 | 5.0* | 1 | -3
Cc1ccc(S(=O)(=O)N2CCC(O)(c3cccnc3)CC2)cc1 | 0 | -1 | 33 | -1 | . | .
CC(=O)c1cccc(N(CC(=O)NCCSc2ccc(C)cc2)S(C)(=O)=O)c1 | 0 | 13 | 0 | -1 | . | .
CCC(=O)Nc1nc2n(n1)C(c1ccccc1)CC(c1ccc(Cl)cc1)N2 (stereo unspecified) | 0 | 3 | 12 | -1 | . | .
O=C(/C=C/c1ccc(F)cc1)NCc1ccccn1 | 0 | -5 | 4 | 1 | . | .
CCOC(=O)c1c(C)n(-c2ccccc2)c2c1cc(OC(=O)c1cccc([N+](=O)[O-])c1)c1ccccc12 | 0 | -4 | -4 | 0 | . | .
Cn1c(SCC(=O)NCCc2ccccc2)nnc1-c1ccncc1 | 0 | 5 | 5 | 6.1* | 1 | 1
CCN(CC)CCN1C(=O)C(O)=C(C(=O)c2cc3ccccc3o2)C1c1ccc(C)o1 (stereo unspecified) | 0 | -7 | -20 | 6.1* | 0 | -6
O=C(NCCCN1CCN(c2ccc(Cl)cc2)CC1)Nc1ccccc1 | 0 | -7 | 4 | 6.6* | 0 | 8
O=C(CN1C(=O)S/C(=C\c2cccs2)C1=O)N1CCCC1 | 0 | -3 | 14 | 5.5* | 0 | 3
Cc1cc(Cl)c(OCCCn2cncn2)c(Br)c1 | 0 | 0 | 4 | 0 | . | .
O=S(=O)(c1ccc(F)cc1)N1CCCN(Cc2c(F)cccc2F)CC1 | 0 | 3 | 8 | -1 | . | .
CCNc1nc(NCC)n2c(SCC(=O)OCC)nnc2n1 | 0 | 11 | -1 | 26* | 2 | 11
O=C(c1cc(Cl)ccc1[N+](=O)[O-])N1CCN(c2ncccn2)CC1 | 0 | 3 | 10 | 8.3* | 1 | -4
COc1ccc2c(c1)OC[C@@H](Cc1ccc(OC)c(OC)c1)[C@@H]2O | 0 | -3 | -13 | 5.0*! | 0 | -1
CCOC(=O)Nc1ccc(I)cc1 | 0 | -38 | 1 | 1 | . | .
SMILES | FBW7 activator | TEAD-YAP inh | MITF inh | GPR151 ag | GPR151 confirm | GPR119 ag
O=C(NC(=S)Nc1ccc2oc(-c3ccccc3)nc2c1)c1cncc(Br)c1 | 0 | -3 | 4 | 0 | . | .
CN1CCN(/N=C/C2=C(O)CC(c3ccccc3)CC2=O)CC1 (stereo unspecified) | 0 | 0 | -9 | 1 | . | .
CC1CCN(C(=O)Cn2nc(SCc3ccccn3)nc2N)CC1 | 0 | 5 | 26 | 17* | 0 | 2
Cn1c(SCC(=O)c2ccc(Br)cc2)nc2c1c(=O)[nH]c(=O)n2C | 0 | -1 | 3 | -1 | . | .
CSc1nc2ccccc2c(=O)n1C1CCCCC1 | 0 | -6 | 2 | 5.3* | 0 | 9
COc1cccc2cc(C(=O)Nc3ccccc3)c(=Nc3ccc(F)cc3)oc12 | 0 | -40 | 0 | 0 | . | .
O=C(CSc1ccc(-c2ccccn2)nn1)N1CCN(c2ccccc2)CC1 | -2 | 7 | 9 | -1 | . | .
CCCn1cnc2sc(C(=O)Oc3ccc(OC)cc3)c(C)c2c1=O | 0 | 3 | -4 | 0 | . | .
Nc1ncc(Br)cc1S(=O)(=O)NC1CCCCCCC1 | 0 | -2 | 6 | 7.3* | 0 | -8
CC(C)N(Cc1nc(-c2ccccc2)no1)C(=O)CCCN1C(=O)c2ccccc2C1=O | 0 | 9 | 14 | 11* | 0 | -4
COc1cc(Br)c(Nc2nc(-c3c(C)nc4sccn34)cs2)c(Br)c1 | 0 | 8 | -15 | -1 | . | .
CCn1c2ccccc2c2cc(CN3CCN(C(=O)c4ccccc4)CC3)ccc21 | 0 | -1 | 23 | 0 | . | .
CCOC(=O)c1c(C)[nH]c(NC(=O)Nc2ccc(F)cc2)c1C | 0 | 2 | -4 | 0 | . | .
Nc1nc(SCC(=O)Nc2ccc3c(c2)OC(F)(F)O3)n[nH]1 | 0 | -4 | 5 | -1 | . | .
O=c1cc(C(F)(F)C(F)(F)F)oc2ccccc12 | 0 | -7 | -10 | 2 | . | .
CCN(CC)C(=O)C1CCCN(c2cc(C(=O)NCc3cccc(C(F)(F)F)c3)c3ccccc3n2)C1 (stereo unspecified) | 0 | 6 | -5 | -2 | . | .
CCOC(=O)C(C#N)C(=O)c1ccc(F)c(F)c1 (stereo unspecified) | 0 | 0 | -5 | -1 | . | .
COc1cccc(C2C(C(C)=O)=C(O)C(=O)N2c2nc3ccccc3s2)c1 (stereo unspecified) | 0 | -46 | 8 | 0 | . | .
c1cc(-c2ccc3nc(C4CCCNC4)[nH]c3c2)ccn1 (stereo unspecified) | 0 | -6 | -9 | 0 | . | .
NC(=O)c1c(NC(=O)CCSc2ccc(F)cc2)sc2c1CCCC2 | 0 | 1 | 8 | 7.1* | 0 | 4
O=C(N/N=C/c1cccc(O)c1O)c1nn(Cc2ccccc2)c(=O)c2ccccc12 | -1 | -17 | 25 | -1 | . | .
COc1cc(C2C(C#N)=C(N)OC3=C2C(=O)CC(C)(C)C3)ccc1OC(C)=O (stereo unspecified) | 0 | 2 | -2 | 5.3* | 1 | 5
CN1C(=O)C(O)(CC(=O)c2cccnc2)c2ccccc21 (stereo unspecified) | 0 | 9 | 18 | 14* | -1 | -13
CC(=O)Nc1ccc(Nc2c(-c3ccc4c(c3)OCC(=O)N4)c(=O)c2=O)cc1 | 0 | 4 | -6 | 8.7* | 0 | -1
CC(=O)c1cccc(NC(=O)CSc2nnc(-c3cc4ccccc4cc3O)n2C)c1 | 0 | 12 | -1 | 5.0* | 0 | -2
O=C1C2C(c3ccccc3)OC3(C(=O)c4ccccc4C3=O)C2C(=O)N1CCc1ccc(F)cc1 (stereo unspecified) | 0 | -2 | 0 | 7.5* | 0 | 9
COc1ccc(-c2nnc3ccc(SCc4cccnc4)nn23)cc1OC | 0 | -18 | 5 | 1 | . | .

Screening results as filed in PubChem.
